Compound activity (PubChem BioAssay)
Rows were chosen to be rich in hits. Some 7.4% of all compounds tested hit in one or more screens of this group.
FLuc counter – counter-screen for miR-21 project: firefly luciferase inhibitors or activators; P08659; AID 588342; Potency, µM (highest dose often 57.5 µM), actives largely listed as inhibitors; purified FLuc, Km substrates, luminescence inhibition; 360,000 tested, 6.9% active; also: nearly all actives have a fitted effect of over 55% in size
Target sequence (P08659 whole entry, looked up): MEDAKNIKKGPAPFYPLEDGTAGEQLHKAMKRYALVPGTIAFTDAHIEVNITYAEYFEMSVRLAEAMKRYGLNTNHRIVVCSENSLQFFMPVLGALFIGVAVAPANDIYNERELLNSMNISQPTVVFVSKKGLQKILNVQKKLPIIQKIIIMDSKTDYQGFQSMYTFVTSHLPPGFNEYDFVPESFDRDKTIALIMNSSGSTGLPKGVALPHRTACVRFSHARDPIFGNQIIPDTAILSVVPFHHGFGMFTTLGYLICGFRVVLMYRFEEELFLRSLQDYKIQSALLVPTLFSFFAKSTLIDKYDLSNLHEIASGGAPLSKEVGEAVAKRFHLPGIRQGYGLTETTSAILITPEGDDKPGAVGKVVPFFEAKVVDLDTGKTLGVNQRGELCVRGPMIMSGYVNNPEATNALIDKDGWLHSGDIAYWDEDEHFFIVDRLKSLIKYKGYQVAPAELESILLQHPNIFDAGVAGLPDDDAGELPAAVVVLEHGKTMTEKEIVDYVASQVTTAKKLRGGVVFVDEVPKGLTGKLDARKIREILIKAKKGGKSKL
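Purified P. pyralis luciferase, 10 nM final, with Km-level 10 uM D-luciferin and 10 uM ATP in 50 mM Tris acetate pH 7.5, 10 mM Mg acetate, 0.01% Tween-20, 0.05% BSA; 6-point qHTS titration about 60 µM downward; luminescence read.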
SMN2 splice up – increases expression of the SMN2 splice variant; HEK293 SMN2-luciferase splicing reporter, luminescence, 30-36 h; Potency, µM (highest dose often 46.1 µM), actives largely listed as activators; 210,000 tested, 2.8% active; also: nearly all actives have a fitted effect of over 55% in size
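HEK293 cells carry an SMN2 minigene-luciferase reporter in which exon 7 inclusion puts luciferase in frame. Cells were seeded at 2000 cells/well, attached for 10-12 hours, then exposed to compounds for 30-36 hours at 37C before ONE-Glo luminescence.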
ELG1 genotox – genotoxicity induction in ELG1-luciferase HEK293T cells; HEK293T ELG1-luciferase reporter, luminescence, 16 h; Potency, µM (series often up to 46 µM), actives largely listed as activators; 330,000 tested, 1.3% active; also: nearly all actives have a fitted effect of over 60% in size
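DMSO vehicle served as control against compound-treated ELG1-luciferase HEK293T cells; exposure lasted 16 hr at 37 °C and 5% CO2, followed by ONE-Glo luminescence detection after 30 min.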
Rab9 prom act – Rab9 promoter activation; Huh7 Rab9 promoter-luciferase reporter, luminescence, 24 h; Potency, µM (series often up to 9.22 µM), actives largely listed as activators; 320,000 tested, 2.8% active; AID 485297; also: nearly all actives have a fitted effect of over 60% in size
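Stable Rab9-luc Huh7, 1500 cells/well, 2 h settle; cmpd in DMSO, 24 h, 37 °C/5% CO2; luciferase reagent 10 min RT; luminescence.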
Luc counter – counter-screen: inhibitors of Kinase-Glo firefly luciferase | Kinase-Glo luciferase, ATP luminescence, 8 min | Q27757 | 200,000 tested, 0.28% active | AID 1379 | Potency, µM (doses to about 38.3 µM), most hits filed as inhibitors; also: nearly all actives have a fitted effect of over 60% in size
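Substrate mix (final 50 mM imidazole pH 7.2, 50 mM KCl, 7 mM MgCl2, 10 uM ATP, 0.01% Tween 20, 0.05% BSA) plus pin-tool compound, then Kinase-Glo detection mix; 8 min ambient, luminescence read.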
NPC1 prom act – activators of NPC1 promoter. Huh7 NPC1 promoter luciferase reporter, 24 h. AID 485313. 320,000 tested, 2.4% active. Potency, µM (highest dose often 9.22 µM), hits mostly activators; also: nearly all actives have a fitted effect of over 60% in size
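Huh7 reporter cells (NPC1 promoter driving luciferase) are dosed with compound for 24 h at 37 °C, 5% CO2; luciferase detection reagent is then added and luminescence measured after 10 min at ambient temperature.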
Each line names hits and unclear results; the compound was inactive in the other large screens. Calls follow the shape of the dose curve; as a rule, active = well fitted curve in the direction sought with a large enough effect; inconclusive = small, poorly fitted or top-dose-only effect, or another doubt; inactive = no such curve, though single readings can be large; an effect the other way counts as inactive or inconclusive.

C(=N\Nc1nc(-c2ccccc2)cs1)/c1ccco1	FLuc counter 2.69µM, SMN2 splice up 14.1µM, ELG1 genotox inconclusive, Rab9 prom act 3.16µM, NPC1 prom act 2.82µM
O=C(O)c1nc2ccccc2nc1C(=O)O	FLuc counter 21µM, SMN2 splice up inconclusive, ELG1 genotox inconclusive
O=C(Cc1c(Cl)cccc1Cl)OCc1ccccn1	FLuc counter inconclusive, ELG1 genotox 23.1µM (no result: SMN2 splice up, Luc counter)
Cc1ccc(-n2ncc3c(N4CCN(c5ccc(F)cc5)CC4)ncnc32)cc1	none (no result: SMN2 splice up, ELG1 genotox, Rab9 prom act, Luc counter, NPC1 prom act)
O=C1Nc2ccccc2S/C1=C/Nc1cccc(Cl)c1	FLuc counter 8.5µM, ELG1 genotox inconclusive, Rab9 prom act 4.5µM, NPC1 prom act inconclusive
CSc1ccc(C(=O)C2CCCN(S(=O)(=O)c3c(C)noc3C)C2)cc1 (stereo not drawn)	none
CCCCCCCCNC(=O)/C(C#N)=C/c1ccc2c(c1)OCCO2	none
CCC(=O)c1cc2c(cc1NC(=O)c1ccc(C)cc1)OCCO2	SMN2 splice up inconclusive, ELG1 genotox inconclusive
CCOC(=O)c1nc2ccccc2s1	FLuc counter 13µM, ELG1 genotox inconclusive
CCC(C(=O)Nc1ccccc1C(=O)OC)n1c(C)c2cnn(-c3ccccc3)c(=O)c2c1C (stereo not drawn)	none (no result: ELG1 genotox, Rab9 prom act, Luc counter, NPC1 prom act)
COc1ccc(NC(=O)CSc2nc(N)c3cc4c(nc3n2)CCCC4)c(OC)c1	FLuc counter 12µM
O=C(COC(=O)C1CCC1)NCc1ccccc1Cl	FLuc counter 24µM
COc1ccc(-n2c(C)nnc2SCC(=O)Nc2ccccc2F)cc1	none (no result: SMN2 splice up, Luc counter)
c1cc2c(cc1Nc1nc(-c3ccc4c(c3)OCO4)cs1)OCCO2	FLuc counter 4.26µM, SMN2 splice up 3.98µM, ELG1 genotox inconclusive, Rab9 prom act 2.82µM, NPC1 prom act 3.16µM
Cc1ccc(C)c(OCCC(=O)NCCc2ccc(F)cc2)c1	none (no result: SMN2 splice up, Luc counter)
COc1cc(NC(=O)CCC(=O)c2cccs2)cc(OC)c1	none (no result: SMN2 splice up, Luc counter)
CC(C)(C)c1ccc(S(=O)(=O)c2cnc(SCC(=O)Nc3ccc4c(c3)OCCO4)[nH]c2=O)cc1	FLuc counter 10.7µM (no result: ELG1 genotox, Rab9 prom act, Luc counter, NPC1 prom act)
O=C(O)c1cc(-c2ccc(/C=C3\NC(=O)N(c4ccc(Cl)cc4)C3=O)o2)ccc1Cl	FLuc counter 19µM
CN1CCN(c2ccc(NC(=O)c3ccc(-c4ccc(Br)cc4)o3)cc2)CC1	FLuc counter inconclusive
CC(=O)c1cccc(NC(=O)C2CCCN(C(=O)c3cnn(-c4ccccc4)c3-n3cccc3)C2)c1 (stereo not drawn)	none (no result: ELG1 genotox, Rab9 prom act, Luc counter, NPC1 prom act)
O=C(N/N=C/c1ccncc1)c1cc([N+](=O)[O-])cc([N+](=O)[O-])c1O	FLuc counter 27µM
C[C@H](CO)N1C[C@H](C)[C@@H](CN(C)S(=O)(=O)c2cccs2)Oc2c(NS(=O)(=O)c3ccc(F)cc3)cccc2C1=O	none (no result: FLuc counter, SMN2 splice up, Rab9 prom act, Luc counter, NPC1 prom act)
Cc1cccc(N2CCN(CC(O)COCc3cccs3)CC2)c1C (stereo not drawn)	none (no result: SMN2 splice up, Luc counter)
CC(=O)Oc1cccc(C(=O)Nc2ccc(NC(=O)c3cccs3)cc2)c1	ELG1 genotox inconclusive, Rab9 prom act inconclusive, NPC1 prom act 4.47µM (no result: SMN2 splice up, Luc counter)
Cc1ccc(C)c(-n2c(-c3csc(C)c3C)n[nH]c2=S)c1	none
O=C(CN1C(=O)COc2ccc(S(=O)(=O)N3CCOCC3)cc21)N1CCN(c2ccc(Cl)cc2)CC1	none (no result: ELG1 genotox, Rab9 prom act, Luc counter, NPC1 prom act)
COCCN(Cc1cc2cc(C)c(C)cc2nc1Cl)C(=O)N1CCOCC1	none
N/C(=N/OC(=O)c1cccc([N+](=O)[O-])c1)c1cccc([N+](=O)[O-])c1	FLuc counter inconclusive
CCC(=O)NCCc1sc2nc(-c3ccc(OC)cc3)nn2c1C	FLuc counter 19µM (no result: SMN2 splice up, ELG1 genotox, Rab9 prom act, Luc counter, NPC1 prom act)
CCN1CCN(c2cc(C)c3cc(NC(=O)c4cc(OC)cc(OC)c4)ccc3n2)CC1	FLuc counter 16.9µM, ELG1 genotox inconclusive (no result: Luc counter)
CC(C)(C)c1ccc(OC(=O)Nc2ccc(O)c(C(=O)O)c2)cc1	FLuc counter 1.2µM
O=C(NC1CCCC1)c1cc(-c2cccc(Cl)c2)on1	FLuc counter 15.1µM, ELG1 genotox 18.3µM, Rab9 prom act 2.82µM, NPC1 prom act 2.82µM (no result: SMN2 splice up, Luc counter)
Oc1ccccc1-c1cc(-c2ccc(F)cc2)n[nH]1	FLuc counter 3.4µM, ELG1 genotox 5.8µM, NPC1 prom act inconclusive (no result: SMN2 splice up, Luc counter)
O=C(c1ccc2nc(Cc3ccccc3F)oc2c1)N1CCCC1	FLuc counter 9.5µM, ELG1 genotox 10µM, Rab9 prom act 1.3µM, NPC1 prom act 2.8µM (no result: SMN2 splice up, Luc counter)
